# Measurements as given in PubChem BioAssay (NCATS).
# Records with an inconclusive call do not appear. Where a call stands in place of a potency, no number is given. Activity calls are given as the source filed them. Calls come from the whole dose curve; as a rule, active = well fitted curve in the direction sought with a large enough effect; inconclusive = small, poorly fitted or top-dose-only effect, or another doubt; inactive = no such curve, though single readings can be large; an effect the other way counts as inactive or inconclusive.
# Tests used:
# [1] = biological target: Pyruvate kinase PKM (Homo sapiens) (UniProt P14618); assay: qHTS Assay for Inhibitors of Human Muscle Pyruvate Kinase (AID 958); conditions: purified human PKM enzyme activity
# In short: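 A coupled luminescent readout tracked ATP made from ADP by purified PKM2. Final conditions included 0.1 nM enzyme, PEP and ADP at 0.5 and 0.1 mM, pH 7.2 imidazole buffer with BSA, and a one-hour room-temperature reaction.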
# [2] = biological target: Pyruvate kinase (Leishmania mexicana) (UniProt Q27686); assay: qHTS Validation Assay for Activators of Leishmania Mexicana Pyruvate Kinase (AID 959); conditions: purified L. mexicana pyruvate kinase, enzyme activity; series mostly up to 57.5 µM
# In short: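 Pyruvate kinase activity of E451W LmPYK (0.2 nM) was followed as ATP output after 1 h at room temperature with 0.5 mM PEP and 0.1 mM ADP, detected by PKLight luminescence.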
# [3] = biological target: alpha-glucosidase (Oryza sativa, rice) (UniProt Q653V4); assay: Counterscreen for Glucocerebrosidase Inhibitors: qHTS Assay for Rice alpha-Glucosidase at pH 5.0 (AID 997); conditions: rice alpha-glucosidase enzyme activity; series mostly up to 76.9 µM
# In short: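 Endpoint fluorogenic assay at pH 5.0: compounds (0.7 nM to 77 uM) titrated against 4 nM rice enzyme and 400 uM 4-MU-alpha-glucoside for 20 min at room temperature; NaOH/glycine stop, read ex 365/em 440 nm, Hill-fitted AC50.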
# Chain of Pyruvate kinase (Leishmania mexicana) (Q27686 2-499 E452W): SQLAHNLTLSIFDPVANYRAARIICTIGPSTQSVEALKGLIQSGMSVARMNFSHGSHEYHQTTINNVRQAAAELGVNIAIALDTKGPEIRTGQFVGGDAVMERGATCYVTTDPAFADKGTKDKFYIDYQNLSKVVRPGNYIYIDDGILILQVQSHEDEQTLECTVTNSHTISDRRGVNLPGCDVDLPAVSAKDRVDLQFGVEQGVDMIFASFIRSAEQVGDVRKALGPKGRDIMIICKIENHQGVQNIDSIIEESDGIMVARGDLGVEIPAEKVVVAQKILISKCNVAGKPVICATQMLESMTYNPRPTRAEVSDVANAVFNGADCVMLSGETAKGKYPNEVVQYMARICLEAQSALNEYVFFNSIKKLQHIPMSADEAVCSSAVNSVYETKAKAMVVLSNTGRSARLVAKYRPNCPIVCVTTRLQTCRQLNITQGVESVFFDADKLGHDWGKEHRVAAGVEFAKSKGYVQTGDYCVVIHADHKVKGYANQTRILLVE
# Chain of Pyruvate kinase PKM (Homo sapiens) (P14618 whole entry, looked up): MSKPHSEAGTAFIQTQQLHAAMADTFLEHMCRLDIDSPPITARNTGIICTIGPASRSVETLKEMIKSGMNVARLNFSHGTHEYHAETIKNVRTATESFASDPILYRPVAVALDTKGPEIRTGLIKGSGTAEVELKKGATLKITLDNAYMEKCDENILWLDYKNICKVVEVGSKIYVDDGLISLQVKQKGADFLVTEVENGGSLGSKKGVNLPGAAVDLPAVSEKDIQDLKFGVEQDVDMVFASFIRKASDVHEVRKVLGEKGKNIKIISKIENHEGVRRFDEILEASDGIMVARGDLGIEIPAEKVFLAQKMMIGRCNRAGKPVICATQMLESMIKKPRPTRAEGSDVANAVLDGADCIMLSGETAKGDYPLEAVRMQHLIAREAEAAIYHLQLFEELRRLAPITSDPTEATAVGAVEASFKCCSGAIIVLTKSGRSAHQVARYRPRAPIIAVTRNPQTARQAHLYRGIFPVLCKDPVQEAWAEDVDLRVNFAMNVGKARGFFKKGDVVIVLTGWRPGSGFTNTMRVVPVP
smiles,measurement,setting,value
Oc1ccc(/C=C\c2cc(O)cc(O)c2)cc1,Potency,[1],3.16 µM (active)
same,outcome,[2],inactive
same,outcome,[3],inactive
